Test results as given in PubChem BioAssay (Tox21).
Unmarked numbers belong to inactive results. A call without a number means that no potency is given here. The source made the active and inactive calls. Calls come from the whole dose curve.

Assay: qHTS assay to identify small molecule agonists of the sonic hedgehog signaling (Shh) pathway (AID 1259368);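 note: NIH/3T3-derived 3T3Gli1-Luc cells carrying a stable Gli1-driven firefly luciferase reporter; nearly all actives have a fitted effect of over 15% in size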
Conditions: NIH/3T3 Gli1-Luc reporter, luciferase, 24 h; series mostly up to 92.4 µM
Text: National Center for Advancing Translational Sciences [NCATS]
NIH Chemical Genomics Center [NCGC]
U.S. Environmental Protection Agency [EPA]
National Institutes of Environmental Health Sciences [NIEHS]
National Toxicology Program [NTP]
The sonic hedgehog (Shh) pathway is essential for normal embryonic development. Dysregulation of the Shh pathway can cause severe developmental defects in organs. Therefore chemicals that interfere with the pathway are potential developmental toxicants. A cell line designated 3T3Gli1-Luc (DMB/OARSA/CFSAN/FDA, Laurel, MD), a NIH/3T3 derived clone containing stably integrated Gli1-Luc reporter is used to detect chemical interference of the Shh pathway, by changes in the expression of the firefly Luc gene under the control of the Gli1 transcriptional response element. This cell line was used to screen Tox21 libraries for identifying and prioritizing the potential developmental toxicants that interfere Shh pathway.
3T3 Gli1-Luc cells were dispensed at 2,000 per well in 5uL of culture medium into white solid bottom 1536-well plates (Greiner Bio-One, Monroe, NC) using a Multidrop Combi (Thermo Scientific, Waltham, MA) dispenser. The assay plates were incubated at 37 C and 5% CO2 for 4hr, and then 23nL of compounds dissolved in DMSO and positive control were transferred using a Pintool station (Wako, San Diego, CA). The assay plates were incubated at 37C and 5% CO2 for 24hr. For luciferase read, 4uL of Amplite Luciferase reporter gene assay reagent (AAT Bioquest, Inc. Sunnyvale, CA) was added to each well of the assay plates using Flying Reagent Dispenser (FRD, Aurora Discovery, San Diego, CA) and incubated at room temperature for 30min. The luminescence signal was measured using a ViewLux plate reader (Perkin Elmer, Shelton, CT).

Structure (SMILES) | Potency | activity change
C=CC(=O)OC | inactive | –
NCC(CC(=O)O)c1ccc(Cl)cc1 (stereo not given) | – | -1.29% [at 0.349 µM, active compounds read high]
CCCCN=C=O | inactive | –
CCCCCCC#N | inactive | –
O=C(OC1CCCCC1)c1ccccc1C(=O)OC1CCCCC1 | inactive | –
C=C(C#N)CCC#N | inactive | –
CC(C)N(CCC(C(N)=O)(c1ccccc1)c1ccccn1)C(C)C (stereo not given) | inactive | –
O=S1(=O)OC(c2cc(Br)c(O)c(Br)c2)(c2cc(Br)c(O)c(Br)c2)c2ccccc21 | inactive | –
O=C1C(=O)c2cccc3cccc1c23 | inactive | –
CO/N=C(/C(=O)OC)c1ccccc1COc1ccccc1C | inactive | –
COCCOCCO | inactive | –
CCOC(=O)CBr | inactive | –
Clc1cccc(SC2CCNCC2)n1 | inactive | –
N#C/C(N)=C(/N)C#N | inactive | –
O=C(Nc1ccccc1)Nc1cnns1 | inactive | –
COCC(C)N(C(=O)CCl)c1c(C)csc1C (stereo not given) | inactive | –
CC1C(=O)C[C@]2(C(C)C)C[C@H]12 (stereo not given in full) | inactive | –
O=Cc1ccc2c(c1)OCO2 | inactive | –
CN1C(=O)C(O)N=C(c2ccccc2)c2cc(Cl)ccc21 (stereo not given) | inactive | –
Cc1ccccc1CCl | inactive | –

Structure (SMILES) | Potency | activity change
CCOP(=O)(OCC)Oc1ccc([N+](=O)[O-])cc1 | inactive | –
Clc1ccc(C(OCCN2CCCCC2)c2ccccc2)cc1 (stereo not given) | inactive | –
C=CCCl | inactive | –
N#Cc1ccc(Cl)cc1 | inactive | –
ClP(Cl)(Cl)(Cl)Cl | inactive | –
CC/C(=N\OC/C=C/Cl)C1=C(O)CC(C2CCOCC2)CC1=O (stereo not given) | inactive | –
CC(C)=CCOc1c2occc2cc2ccc(=O)oc12 | inactive | –
CC(O)(CS(=O)(=O)c1ccc(F)cc1)C(=O)Nc1ccc(C#N)c(C(F)(F)F)c1 (stereo not given) | inactive | –
CC(=O)[C@H]1CC[C@H]2[C@@H]3CC[C@H]4C[C@](C)(O)CC[C@]4(C)[C@H]3CC[C@]12C | inactive | –
O=C(O)CC(Cl)C(=O)O (stereo not given) | inactive | –
Clc1cc(Cl)c(Cl)c(Cl)c1 | inactive | –
NC(=O)C(Cl)(Cl)Cl | inactive | –
O=C(CCl)c1ccc(Cl)cc1Cl | inactive | –
Cl/C=C\Cl | inactive | –
CC1(C)[C@H](C=C(Cl)Cl)[C@@H]1C(=O)O[C@@H](C#N)c1cccc(Oc2ccccc2)c1 | inactive | –
CS/C(C)=N/OC(=O)N(C)SN(C)C(=O)O/N=C(\C)SC | inactive | –
CC(Cl)C(C)Cl (stereo not given) | inactive | –
CCOC(=O)C(Cl)C(C)=O (stereo not given) | inactive | –
CCC(Br)(CC)C(=O)NC(N)=O | inactive | –
c1ccc(CN2CCNCC2)cc1 | inactive | –
